According to PubChem BioAssay AID1159580 (chemical genetic matrix, 2015):
The whole screen tested about 5,500 compounds, of which about 2,000 (36%) were called active. Not shown: some 18% with an inconclusive outcome. Rule as the data show it: active = normalized growth mostly below about 0.91 (no sharp cut-off); inconclusive = no clear call, values can overlap the other calls; inactive = mostly above about 0.92. This is one part of the list.

Assay: chemical genetic growth profiling, strain panel (AID 1159580);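 also: tested at 20 µM; growth read once vehicle control cultures reached saturation at 30 °C; 1 = growth at the plate median or of vehicle wells; lower values mean less growth of the strain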
Conditions: growth OD

Measured: normalized growth

Cn1nnnc1SCC1=C(C(=O)O)N2C(=O)C(NC(=O)C(OC=O)c3ccccc3)C2SC1 (stereo unspecified)
inactive: S. cerevisiae deletion strains, locus YJR075W, strain HOC1, stronger effect = lower value 1.01 | S. cerevisiae deletion strains, locus YKL009W, strain mrt4, stronger effect = lower value 1.02 | S. cerevisiae deletion strains, locus YKL068W, stronger effect = lower value 1.01 | S. cerevisiae deletion strains, locus YKL085W, strain MDH1 (second series), stronger effect = lower value 1 | S. cerevisiae deletion strains, locus YKL085W, strain MDH1, stronger effect = lower value 1 | S. cerevisiae deletion strains, locus YKL160W, strain elf1, stronger effect = lower value 1.01 | S. cerevisiae deletion strains, locus YKL190W, strain CNB1, stronger effect = lower value 1 | S. cerevisiae deletion strains, locus YKR001C, strain vps1, stronger effect = lower value 1.02 | S. cerevisiae deletion strains, locus YKR026C, strain gcn3, stronger effect = lower value 0.989 | S. cerevisiae deletion strains, locus YKR091W, strain srl3, stronger effect = lower value 0.995 | S. cerevisiae deletion strains, locus YLL001W, strain dnm1, stronger effect = lower value 1 | S. cerevisiae deletion strains, locus YLL026W, stronger effect = lower value 0.997 | S. cerevisiae deletion strains, locus YLL041C, strain sdh2, stronger effect = lower value 1 | S. cerevisiae deletion strains, locus YLR027C, strain aat2, stronger effect = lower value 0.992 | S. cerevisiae deletion strains, locus YLR039C, strain RIC1, stronger effect = lower value 1 | S. cerevisiae deletion strains, locus YLR058C, strain SHM2, stronger effect = lower value 1 | S. cerevisiae deletion strains, locus YLR102C, strain apc9, stronger effect = lower value 1.02 | S. cerevisiae deletion strains, locus YLR113W, strain HOG1, stronger effect = lower value 0.941 | S. cerevisiae deletion strains, locus YLR221C, strain rsa3, stronger effect = lower value 0.987 | S. cerevisiae deletion strains, locus YLR258W, strain gsy2, stronger effect = lower value 0.998 | S. cerevisiae deletion strains, locus YLR262C, strain YPT6 (second series), stronger effect = lower value 1.02 | S. cerevisiae deletion strains, locus YLR262C, strain YPT6, stronger effect = lower value 1.04 | S. cerevisiae deletion strains, locus YLR268W, strain sec22, stronger effect = lower value 1.01 | S. cerevisiae deletion strains, locus YLR320W, strain mms22, stronger effect = lower value 0.993 | S. cerevisiae deletion strains, locus YLR330W, strain CHS5, stronger effect = lower value 1 | S. cerevisiae deletion strains, locus YLR342W, strain FKS1 (second series), stronger effect = lower value 0.999 | S. cerevisiae deletion strains, locus YLR342W, strain FKS1, stronger effect = lower value 0.992 | S. cerevisiae deletion strains, locus YLR357W, strain rsc2, stronger effect = lower value 0.94 | S. cerevisiae deletion strains, locus YLR370C, strain arc18, stronger effect = lower value 0.989 | S. cerevisiae deletion strains, locus YLR371W, strain rom2, stronger effect = lower value 1.02 | S. cerevisiae deletion strains, locus YLR384C, strain iki3, stronger effect = lower value 0.991 | S. cerevisiae deletion strains, locus YLR418C, strain cdc73, stronger effect = lower value 1.04 | S. cerevisiae deletion strains, locus YML016C, strain PPZ1, stronger effect = lower value 1.01 | S. cerevisiae deletion strains, locus YML032C, strain rad52, stronger effect = lower value 1.04 | S. cerevisiae deletion strains, locus YML120C, strain ndi1, stronger effect = lower value 1.02 | S. cerevisiae deletion strains, locus YML124C, strain tub3, stronger effect = lower value 1.02 | S. cerevisiae deletion strains, locus YMR058W, strain fet3, stronger effect = lower value 0.998 | S. cerevisiae deletion strains, locus YMR078C, strain ctf18, stronger effect = lower value 1.02 | S. cerevisiae deletion strains, locus YMR125W, strain sto1, stronger effect = lower value 0.989 | S. cerevisiae deletion strains, locus YMR129W, stronger effect = lower value 1 | S. cerevisiae deletion strains, locus YMR205C, strain PFK2, stronger effect = lower value 1.02 | S. cerevisiae deletion strains, locus YMR223W, strain ubp8, stronger effect = lower value 1.02 | S. cerevisiae deletion strains, locus YMR231W, strain pep5, stronger effect = lower value 0.998 | S. cerevisiae deletion strains, locus YMR263W, strain SAP30, stronger effect = lower value 0.999 | S. cerevisiae deletion strains, locus YMR307W, strain GAS1, stronger effect = lower value 1.07 | S. cerevisiae deletion strains, locus YNL067W, strain RPL9B, stronger effect = lower value 1 | S. cerevisiae deletion strains, locus YNL071W, strain lat1, stronger effect = lower value 1 | S. cerevisiae deletion strains, locus YNL128W, strain TEP1, stronger effect = lower value 1.02 | S. cerevisiae deletion strains, locus YNL153C, strain GIM3, stronger effect = lower value 0.997 | S. cerevisiae deletion strains, locus YNL183C, strain NPR1, stronger effect = lower value 0.934 | S. cerevisiae deletion strains, locus YNL209W, strain ssb2, stronger effect = lower value 1 | S. cerevisiae deletion strains, locus YNL233W, strain BNI4, stronger effect = lower value 0.993 | S. cerevisiae deletion strains, locus YNL248C, strain rpa49, stronger effect = lower value 0.986 | S. cerevisiae deletion strains, locus YNL250W, strain rad50, stronger effect = lower value 1.02 | S. cerevisiae deletion strains, locus YNL271C, strain bni1, stronger effect = lower value 1.04 | S. cerevisiae deletion strains, locus YNL298W, strain CLA4, stronger effect = lower value 1.05 | S. cerevisiae deletion strains, locus YNL307C, strain MCK1, stronger effect = lower value 1.03 | S. cerevisiae deletion strains, locus YNL322C, strain KRE1 (second series), stronger effect = lower value 1 | S. cerevisiae deletion strains, locus YNR049C, strain mso1, stronger effect = lower value 0.988 | S. cerevisiae deletion strains, locus YNR052C, strain pop2, stronger effect = lower value 1.03 | S. cerevisiae deletion strains, locus YOL006C, strain TOP1, stronger effect = lower value 1.02 | S. cerevisiae deletion strains, locus YOL012C, strain htz1 0.769 | S. cerevisiae deletion strains, locus YOL147C, strain pex11, stronger effect = lower value 1.02 | S. cerevisiae deletion strains, locus YOR001W, strain rrp6, stronger effect = lower value 0.973 | S. cerevisiae deletion strains, locus YOR061W, strain CKA2, stronger effect = lower value 1.01 | S. cerevisiae deletion strains, locus YOR069W, strain VPS5, stronger effect = lower value 0.993 | S. cerevisiae deletion strains, locus YOR070C, strain gyp1, stronger effect = lower value 0.985 | S. cerevisiae deletion strains, locus YOR080W, strain dia2, stronger effect = lower value 1 | S. cerevisiae deletion strains, locus YOR083W, strain WHI5, stronger effect = lower value 1.01 | S. cerevisiae deletion strains, locus YOR106W, strain vam3, stronger effect = lower value 1.02 | S. cerevisiae deletion strains, locus YOR136W, strain idh2, stronger effect = lower value 1.03 | S. cerevisiae deletion strains, locus YOR144C, strain elg1, stronger effect = lower value 1.01 | S. cerevisiae deletion strains, locus YOR184W, strain ser1, stronger effect = lower value 1.02 | S. cerevisiae deletion strains, locus YOR231W, strain MKK1, stronger effect = lower value 0.983 | S. cerevisiae deletion strains, locus YOR265W, strain rbl2, stronger effect = lower value 1.01 | S. cerevisiae deletion strains, locus YOR270C, strain vph1, stronger effect = lower value 1.01 | S. cerevisiae deletion strains, locus YOR290C, strain snf2, stronger effect = lower value 1.01 | S. cerevisiae deletion strains, locus YOR316C, strain cot1, stronger effect = lower value 1.02 | S. cerevisiae deletion strains, locus YPL051W, strain arl3, stronger effect = lower value 0.983 | S. cerevisiae deletion strains, locus YPL055C, strain LGE1, stronger effect = lower value 1.02 | S. cerevisiae deletion strains, locus YPL078C, strain atp4, stronger effect = lower value 1.01 | S. cerevisiae deletion strains, locus YPL106C, strain sse1, stronger effect = lower value 1.01 | S. cerevisiae deletion strains, locus YPL240C, strain hsp82, stronger effect = lower value 0.995 | S. cerevisiae deletion strains, locus YPL241C, strain CIN2, stronger effect = lower value 1 | S. cerevisiae deletion strains, locus YPL256C, strain CLN2, stronger effect = lower value 0.999 | S. cerevisiae deletion strains, locus YPR119W, strain clb2, stronger effect = lower value 1.02 | S. cerevisiae deletion strains, locus YPR141C, strain kar3, stronger effect = lower value 1.01 | S. cerevisiae deletion strains, locus YPR163C, strain tif3, stronger effect = lower value 1.04 | S. cerevisiae deletion strains, locus YPR167C, strain met16, stronger effect = lower value 1.02 | S. cerevisiae deletion strains, strain wtn01, stronger effect = lower value 1.01 | S. cerevisiae strains, strain wild type, stronger effect = lower value 1
